Data taken from ChEMBL document CHEMBL3433997, “St. Jude Leishmania screening dataset” (2016).

How the values were obtained:
Format in all cases: functional
[1] = target: Solute carrier family 2, facilitated glucose transporter member 1 (Homo sapiens) (UniProt P11166); test: ST_JUDE_LEISH: Cytotoxicity at 2uM final concentration against transgenic Leishmania Mexicana promastigotes LmGLUT1 that are glucose transport deficient and complemented with the human glucose transporter GLUT1. Activity is measured by DNA content using SYBR green in vitro
[2] = target: Hexose transporter 1 (Plasmodium falciparum) (UniProt O97467); test: ST_JUDE_LEISH: Cytotoxicity at 2uM final concentration against transgenic Leishmania Mexicana promastigotes LmPfHT that are glucose transport deficient and complemented with the Plasmodium falciparum hexose transporter. Activity is measured by DNA content using SYBR green in vitro
[3] = target: Glucose transporter (Leishmania mexicana) (UniProt O61059); test: ST_JUDE_LEISH: Cytotoxicity at 2uM final concentration against transgenic Leishmania Mexicana promastigotes LmGT2 that are glucose transport deficient and complemented with the L. Mexicana glucose transporter 2. Activity is measured by DNA content using SYBR green in vitro

Sequence of Solute carrier family 2, facilitated glucose transporter member 1 (Homo sapiens) (P11166 whole entry): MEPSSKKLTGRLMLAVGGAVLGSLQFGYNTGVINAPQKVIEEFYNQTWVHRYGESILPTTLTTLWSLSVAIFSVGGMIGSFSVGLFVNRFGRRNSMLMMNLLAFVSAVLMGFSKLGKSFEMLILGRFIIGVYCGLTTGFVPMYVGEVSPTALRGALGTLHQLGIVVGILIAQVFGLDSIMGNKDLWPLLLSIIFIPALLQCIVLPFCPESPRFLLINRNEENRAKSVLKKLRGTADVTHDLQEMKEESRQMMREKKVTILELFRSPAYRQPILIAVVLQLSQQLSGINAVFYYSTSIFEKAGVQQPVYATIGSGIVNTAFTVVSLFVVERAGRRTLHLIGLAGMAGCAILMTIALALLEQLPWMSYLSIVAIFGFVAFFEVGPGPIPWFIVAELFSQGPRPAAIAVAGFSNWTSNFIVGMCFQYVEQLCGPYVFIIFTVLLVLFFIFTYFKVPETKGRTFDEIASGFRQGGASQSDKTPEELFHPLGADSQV

| Compound | inhibition [1] [%] | inhibition [2] [%] | inhibition [3] [%] |
| --- | --- | --- | --- |
| Cc1cc(C)c2cc(CNCCCNc3nc4ccccc4[nH]3)[nH]c2c1 | 1.11 | 0.15 | 2.91 |
| O=C(O)CCSc1ncnc2[nH]cnc12 | -2.53 | -2.15 | -2.15 |
| CCCCN1Cc2c(n(CC(=O)Nc3ccccc3)c3cc(-c4ccccc4)nn3c2=O)C1=O | 1.25 | 1.92 | 1.8 |
| c1ccc(CNCCn2c(-c3ccc4c(c3)CCO4)nc3c(N4CCCC4)cccc32)cc1 | 11.7 | 8.74 | 6.86 |
| CC(=O)Nc1cccc(CNCc2ccc(-c3cnc(N4CCCC(C)(C)C4)nc3)cc2)c1 | -2.79 | 3.36 | 0.65 |
| CC(C)c1ccc(NC(=O)NC2CCN(CCCCCN(C)C(=O)/C=C/c3ccc(Cl)c(Cl)c3)C2)cc1 (centres undefined) | 5.33 | 7.26 | 6.41 |
| Cc1cc(=NN=Cc2ccccc2Cl)c2ccccc2[nH]1 | 8.12 | 8.36 | 5.86 |
| CCc1ccc(-c2cnc(N)c3cc(-c4ccnc(N)n4)ccc23)cc1 | -0.81 | -4.63 | -1.72 |
| O=C(Nc1cccc(Cl)c1Cl)N[C@H]1CCN(CCCCCNC(=O)C2CC2c2ccc(Cl)c(Cl)c2)C1 (some centres undefined) | 5.31 | 4.52 | 1.19 |
| Cc1cc([N+](=O)[O-])ccc1NC(=O)Nc1cccc(C(F)(F)F)c1 | 5.58 | 3.9 | 4.81 |
| O=C(Nc1cccc(CN2CCCN(Cc3cccnc3)CC2)c1)c1cc2ccccc2s1 | 4.38 | 4.77 | -1.53 |
| COc1cc(Cc2cnc(N)nc2N)ccc1OCc1csc(-c2ccc(Cl)cc2)n1 | 10 | 11.7 | 9.8 |
| O=C(Nc1ccc(Cl)cc1)c1cc(Cl)ccc1NC(=O)C1(c2ccc(Cl)cc2)CCCC1 | -0.07 | 2.74 | 1.43 |
